Reference: ChEMBL document CHEMBL4513155, “CO-ADD screening of University of Sydney (Australia) compounds” (2021)
Measured potencies and affinities stand elsewhere.

What was measured:
Klebsiella pneumoniae = conditions: Concentration 32 ug.mL-1; ASSAY_TEST Inhibition of Bacterial Growth; detection method Absorption (OD600); MEDIA CAMHB; plate type 384well; NBS; CORNING #3640; time 18 hr
Candida albicans = conditions: 32 ug/mL
Cryptococcus neoformans = conditions: Concentration 32 ug.mL-1; ASSAY_TEST Inhibition of Fungal Growth; detection method Resazurin; Absorption (OD600-OD570); plate type 384well; NBS; CORNING #3640

How did the Inhibition (Klebsiella pneumoniae) turn out when `CN(C)C(COc1cncc2nnc(-c3ccc(C#N)cc3)n12)c1ccc(F)c(F)c1` (stereo unspecified) was run?
The Inhibition was 3.41%.

What about the Inhibition (Candida albicans) of the same molecule?
Its Inhibition is 5.98%.

What about the Inhibition (Cryptococcus neoformans) of the same molecule?
Its Inhibition is -16.61%.

Which results are given for `N#Cc1ccc(-c2nnc3cncc(OCC(O)c4ccc(F)c(F)c4)n23)cc1` (stereo unspecified)?
Inhibition (Klebsiella pneumoniae): -1.23%; Inhibition (Candida albicans): 4.19%; Inhibition (Cryptococcus neoformans): -9.99%

`O.O=C1c2cccc3c(-n4cc(CN5CCCNCCN(Cc6cn(-c7ccc8c9c(cccc79)C(=O)N(CCCO)C8=O)nn6)CCCNCC5)nn4)ccc(c23)C(=O)N1CCCO.[Cl-].[Cl-].[Zn+2]` was tested. Which Inhibition (Klebsiella pneumoniae) did it give?
Its Inhibition is 2.32%.

What about the Inhibition (Candida albicans) of the same molecule?
Its Inhibition is 7.28%.

What about the Inhibition (Cryptococcus neoformans) of the same molecule?
The Inhibition was -0.18%.

For `CCN1C(=O)c2cccc3c(-c4cn(CCN5CCCNCCN(CCn6cc([C@]7(O)CC[C@H]8[C@@H]9CCc%10cc(O)ccc%10[C@H]9CC[C@@]87C)nn6)CCCNCC5)nn4)ccc(c23)C1=O.OCCN1CCN(CCCN2c3ccccc3Sc3ccc(Cl)cc32)CC1.[O-][Cl+3]([O-])([O-])[O-].[O-][Cl+3]([O-])([O-])[O-].[Zn+2]`, which Inhibition (Klebsiella pneumoniae) is on record?
Its Inhibition is -7.97%.

And the Inhibition (Candida albicans)?
The Inhibition was 5.51%.

And the Inhibition (Cryptococcus neoformans)?
The Inhibition was 7.03%.

With `COC(COc1cncc2nnc(-c3ccc(C#N)cc3)n12)c1ccc(F)c(F)c1` (stereo unspecified) as the molecule, how does the Inhibition (Klebsiella pneumoniae) read?
Its Inhibition is -1.15%.

What about the Inhibition (Candida albicans) of the same molecule?
Its Inhibition is 2.84%.

And the Inhibition (Cryptococcus neoformans)?
The Inhibition was -10.36%.

Which results are given for `Fc1ccc(CCOc2cncc3nnc(-c4ccc(Cl)cc4)n23)cc1F`?
Inhibition (Klebsiella pneumoniae): -4.32%; Inhibition (Candida albicans): 7.82%; Inhibition (Cryptococcus neoformans): -0.27%

`Fc1ccc(CCOc2cncc3nnc(-c4ccc(C(F)(F)F)nc4)n23)cc1F` was tested. Which Inhibition (Klebsiella pneumoniae) did it give?
Its Inhibition is -0.34%.

And the Inhibition (Candida albicans)?
The Inhibition was 2.23%.

What about the Inhibition (Cryptococcus neoformans) of the same molecule?
The Inhibition was -5.49%.
